Values joined by “and” are separate entries in the source; they are usually repeats but may differ in a detail not shown here. Equal values may be shown once. Where a structure was tested more than once in an assay, its records may differ in their call. Active and inactive are the calls of the source. The call rests on the fitted dose curve; in most records, active means well fitted activation curve with a large enough effect in the signal ratio in the repeat runs (not every such curve was filed as active); inconclusive means weak or mixed curves, or effect the other way; inactive means no such curve, though single readings can be large or run the other way; the % refers to the signal ratio. Non-standard residues stand in square brackets, D forms with d. Residues, ends and D or L forms follow the SMILES beside them. Orn = NCCC[C@H](N)C(=O)O
Each compound was assayed against Glucocorticoid receptor (Homo sapiens) (UniProt P04150) (assay: qHTS assay to identify small molecule agonists of the glucocorticoid receptor (GR) signaling pathway (AID 720691)). Details: GR-bla HeLa, beta-lactamase reporter ratio, 18 h; activation: at 62.4 µM (top of the series).
Glucocorticoid receptor (Homo sapiens), sequence (P04150 whole entry, looked up): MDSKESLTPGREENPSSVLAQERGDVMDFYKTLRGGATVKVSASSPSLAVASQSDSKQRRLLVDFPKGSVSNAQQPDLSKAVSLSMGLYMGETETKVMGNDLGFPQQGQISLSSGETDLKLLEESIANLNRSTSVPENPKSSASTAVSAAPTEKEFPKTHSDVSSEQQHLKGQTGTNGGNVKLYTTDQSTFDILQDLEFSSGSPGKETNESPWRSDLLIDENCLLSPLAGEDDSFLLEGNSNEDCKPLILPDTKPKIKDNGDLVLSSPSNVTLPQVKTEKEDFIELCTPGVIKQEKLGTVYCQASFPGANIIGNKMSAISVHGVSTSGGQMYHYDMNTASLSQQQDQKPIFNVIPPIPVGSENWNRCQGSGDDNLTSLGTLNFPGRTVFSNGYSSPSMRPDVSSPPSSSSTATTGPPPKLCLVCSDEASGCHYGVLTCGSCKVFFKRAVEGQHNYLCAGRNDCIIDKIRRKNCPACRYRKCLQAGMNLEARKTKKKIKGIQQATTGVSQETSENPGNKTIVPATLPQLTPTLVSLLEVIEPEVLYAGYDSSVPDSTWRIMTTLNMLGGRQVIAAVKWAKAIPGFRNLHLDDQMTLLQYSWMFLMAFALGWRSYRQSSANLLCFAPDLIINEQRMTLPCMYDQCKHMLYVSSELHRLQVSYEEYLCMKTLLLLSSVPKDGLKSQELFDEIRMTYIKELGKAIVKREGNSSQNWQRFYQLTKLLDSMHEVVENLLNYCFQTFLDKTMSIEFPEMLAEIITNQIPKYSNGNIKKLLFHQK
Text: U.S. Tox21 Program National Center for Advancing Translational Sciences [NCATS] NIH Chemical Genomics Center [NCGC] U.S. Environmental Protection Agency [EPA] National Institutes of Environmental Health Sciences [NIEHS] National Toxicology Program [NTP] U.S. Food and Drug Administration [FDA] Tox21 Assay Overview: The Glucocorticoid receptor (GR) is one of the members of the nuclear receptor family of ligand-dependent transcription factors. GR plays a critical role in carbohydrate, protein and lipid metabolisms and programmed cell death. CellSensor GR-bla HeLa cell line (Invitrogen) contains a beta-lactamase reporter gene under the control of the glucocorticoid response element stably integrated into HeLa cells, a cervical cancer cell line that expresses glucocorticoid receptor. The activation of the reporter gene under culture conditions can be detected by fluorescence intensity. This cell line has been used to screen the Tox21 10K compound library and to identify the compounds that activate the GR signaling.
Tox21 Assay Protocol Summary: The GR-bla HeLa cells were dispensed at 1500 cells/6 ul/well in 1536-well black wall/clear bottom plates using a Multidrop Combi (ThermoFisher Scientific, Waltham, MA) dispenser. After the assay plates were incubated at a 37 C/5% CO2 incubator for 4 hours, 23 nL of compounds dissolved in DMSO, positive controls or DMSO only was transferred to the assay plate by a pintool station (Kalypsys, San Diego, CA). The plates were incubated at 37 C for 18 hours. After 1 uL of LiveBLAzerTM B/G FRET substrate was added using a Flying Reagent Dispenser (Aurora Discovery, San Diego, CA), the plates were incubated at room temperature for 2 hours, and fluorescence intensity was measured by an Envision plate reader (PerkinElmer, Shelton, CT).
On the % scale 0 is the no-effect control and ±100 the full control effect; potency means the concentration at half of the fitted maximal effect.

SMILES	Potency	activation
CCC[C@@H]1C[C@@H](C(=O)N[C@@H]([C@H]2O[C@H](SC)[C@H](OP(=O)(O)O)[C@@H](O)[C@H]2O)[C@H](C)Cl)N(C)C1	inactive	–
CC(C)(Oc1ccc(C2CCCc3ccccc32)cc1)C(=O)O (stereo not given)	–	-6.66% (inactive)
C/C(=C(/CCO)SSCC1CCCO1)N(C=O)Cc1cnc(C)nc1N (stereo not given)	inactive and 21.3 µM (active)	–
CCN(CC)CCOC[C@H]1O[C@@H](O)[C@H](OCCN(CC)CC)[C@@H](O)[C@@H]1O	–	-0.129% (inactive)
CC(C)[C@H](NC(=O)[C@H](CC(=O)O)NC(=O)[C@H](CCCCN)NC(=O)[C@@H](N)CCCN=C(N)N)C(=O)N[C@@H](Cc1ccc(O)cc1)C(=O)O (H-RKDVY-OH)	–	-5.08% (inactive)
C=CCc1cc(S(=O)(=O)c2ccc(O)c(CC=C)c2)ccc1O	–	39.3% (inactive)
CCCCC[C@H](O)/C=C/[C@@H]1[C@@H](C/C=C\CCCC(=O)O)[C@@H](O)C[C@H]1O	inactive	–
NC(=O)[C@H]1O[C@@H](O)[C@H](O)[C@@H](O)[C@@H]1O	–	0.681% (inactive)
FC(F)(F)COCC(F)(F)F	–	0.155% (inactive)
CC(O)(c1ccc(Cl)cc1)c1ccc(Cl)cc1	–	6.7% (inactive)
CNCC(=O)N[C@@H](CCCN=C(N)N)C(=O)N[C@H](C(=O)N[C@@H](Cc1ccc(O)cc1)C(=O)N[C@H](C(=O)N[C@@H](Cc1cnc[nH]1)C(=O)N1CCC[C@H]1C(=O)N[C@@H](C)C(=O)O)C(C)C)C(C)C	–	0.116% (inactive)
Cc1ccc2nc(-c3ccc(N)cc3)sc2c1S(=O)(=O)O	–	-4.07% (inactive)
CCOC(=O)COc1ccc2c(=O)cc(-c3ccccc3)oc2c1	inactive	–
CCN(CC)C(=O)c1cccnc1	–	0.869% (inactive)
NC(=O)C1c2ccccc2CCc2ccccc21	–	2.01% (inactive)
NCCO/C=C/[C@H](N)C(=O)O	–	-1.39% (inactive)
CCC(=O)OC(OP(=O)(CCCCc1ccccc1)CC(=O)N1C[C@H](C2CCCCC2)C[C@H]1C(=O)O)C(C)C (stereo not given in full)	–	-5.25% (inactive)
O=S(=O)(O)CC(S)CS (stereo not given)	–	1.14% (inactive)
O=C1CC[C@@H](C(=O)N[C@H]2C[C@@H]2c2ccccc2)N1	–	0.18% (inactive)
Cc1cccc(C)c1NC(=O)C1CCCCN1C (stereo not given)	–	3.48% (inactive)

SMILES	Potency	activation
Nc1nc(NC2CC2)c2ncn([C@@H]3C=C[C@@H](CO)C3)c2n1	–	-2.1% (inactive)
COc1cc(/C=C/C(=O)CC(=O)/C=C/c2ccc(O)c(OC)c2)ccc1O	–	6.3% (inactive)
C=CC[N@@+]12CC[C@@]34c5ccccc5N5/C=C6/[C@H]7C[C@H]8[C@@]9(CC[N@@+]8(CC=C)C/C7=C/CO)c7ccccc7N(/C=C(/[C@@H](C[C@@H]31)/C(=C\CO)C2)[C@H]54)[C@@H]69	–	0.074% [at 29.2 µM] (inactive)
CCc1ncnc2cc(OC)c(OC)cc12	–	-4.71% (inactive)
Oc1ccc(Cl)c2c1CCC2	–	-9.08% (inactive)
SC1CCCCC1	–	-2.66% [at 79.2 µM] (inactive)
C=CC(N)CCC(=O)O (stereo not given)	–	-0.774% (inactive)
CC[C@H]1OC(=O)[C@H](C)C(=O)[C@H](C)[C@@H](O[C@@H]2O[C@H](C)C[C@H](N(C)C)[C@H]2O)[C@](C)(OC)C[C@@H](C)C(=O)[C@H](C)[C@H]2N(CCCCn3cnc(-c4cccnc4)c3)C(=O)O[C@]12C	inactive	–
O=C1OC(=O)c2cc(-c3ccc4c(c3)C(=O)OC4=O)ccc21	–	5.29% (inactive)
CO/N=C(\C(=O)N[C@@H]1C(=O)N2C(C(=O)O)=C(COC(C)=O)CS[C@H]12)c1csc(N)n1 (stereo in doubt)	–	0.347% (inactive)
CC(C)(C)c1ccc2c(S(=O)(=O)O)c(C(C)(C)C)ccc2c1	inactive	–
CC(C)C[C@@H]1NC(=O)[C@H](CCCN)NC(=O)[C@H](C(C)C)NC(=O)[C@@H]2CCCN2C(=O)[C@@H](Cc2ccccc2)NC(=O)[C@H](CC(C)C)NC(=O)[C@H](CCCN)NC(=O)[C@H](C(C)C)NC(=O)[C@@H]2CCCN2C(=O)[C@@H](Cc2ccccc2)NC1=O (cyclo(V[Orn]L[dF]PV[Orn]L[dF]P))	23.9 µM [inconclusive] (active)	–
CC(C)C[C@H](NC(=O)[C@@H](COC(C)(C)C)NC(=O)[C@H](Cc1ccc(O)cc1)NC(=O)[C@H](CO)NC(=O)[C@H](Cc1c[nH]c2ccccc12)NC(=O)[C@H](Cc1cnc[nH]1)NC(=O)[C@@H]1CCC(=O)N1)C(=O)N[C@@H](CCCN=C(N)N)C(=O)N1CCC[C@H]1C(=O)NNC(N)=O	inactive	–
c1ccc(-n2cnnn2)cc1	–	0.372% (inactive)
OCl	–	-1.25% (inactive)
CCCCCCCCCCCCCCCC(=O)OC[C@H](COP(=O)([O-])OCC[N+](C)(C)C)OC(=O)CCCCCCCCCCCCCCC	–	0.0356% (inactive)
CCOC(=O)[C@H](CCc1ccccc1)N[C@@H](C)C(=O)N1[C@H](C(=O)O)C[C@H]2CCCC[C@@H]21	inactive	–
CC(C)(O/N=C(\C(=O)N[C@@H]1C(=O)N2C(C(=O)[O-])=C(C[n+]3ccccc3)CS[C@H]12)c1csc(N)n1)C(=O)O	–	1.95% [at 29.2 µM] (inactive)
C(=C\c1ccncc1)/c1ccccc1	inactive	–
CCCCCCOC(=O)c1cccnc1	–	1.25% (inactive)

From PubChem BioAssay (Tox21)
